Test results published in PubChem BioAssay (NCATS).
Results filed as inconclusive are left out. A call without a number means that no potency is given here. Calls of active or inactive are those of the source. Calls follow the shape of the full dose curve. Where a SMILES comes first, the peptide text is derived from it. [ ]: non-standard residue; d: D form. pGlu = O=C1CC[C@@H](C(=O)O)N1; Thz = O=C(O)[C@@H]1CSCN1

Test: S16 Schwann cell PMP22 intronic element beta-lactamase assay (AID 624044); also: nearly all actives have a fitted effect of over 15% in size
Conditions: S16 rat Schwann cells, PMP22 element beta-lactamase FRET, 24 h; series mostly up to 38.3 µM
Outline: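 Beta-lactamase reporter under a PMP22 intronic regulatory element in stable S16 rat Schwann cells; 24 h compound exposure. 460 nm blue signal normalized between DMSO (0%) and potassium clavulanate, with 535 nm FRET tracking viability; curves classed by r2 and response.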
Potency is read from the fitted curve at half-maximal effect.

Row | SMILES | Potency
1 | Oc1c(Br)cc(Br)c2cccnc12 | 19.9 µM (active)
2 | O=C(O)COc1ccc(C(=O)c2cccs2)c(Cl)c1Cl | inactive
3 | CCC1C(=O)OCC1Cc1cncn1C (configuration not stated) | inactive
4 | CCCCCCCCCCCCCCCC(=O)OC(C)C | inactive
5 | CC(N)C(=O)OC(C)(C)Cc1ccc(Cl)cc1 (configuration not stated) | inactive
6 | COc1cc(/C=C/C(=O)CC(=O)/C=C/c2ccc(O)c(OC)c2)ccc1O | inactive
7 | COc1ccc(/C=C/C(=O)Nc2ccccc2C(=O)O)cc1OC | inactive
8 | CCCCCC[C@@H](O)C/C=C\CCCCCCCC(=O)O | inactive
9 | Cc1ccccc1CNc1ncnc2c1ncn2C1OC(CO)C(O)C1O (configuration not stated) | inactive
10 | CCCCC[C@H](O)/C=C/[C@@H]1[C@@H](C/C=C\CCCC(=O)O)[C@@H](O)C[C@H]1O | inactive
11 | Cc1cc(O)c2ccccc2c1O | inactive
12 | COC(=O)C1=C(C)NC(C)=C(C(=O)OCC(C)C)C1c1ccccc1[N+](=O)[O-] (configuration not stated) | inactive
13 | CC1(C)S[C@@H]2[C@H](NC(=O)[C@H](NC(=O)N3CCN(S(C)(=O)=O)C3=O)c3ccccc3)C(=O)N2[C@H]1C(=O)O | inactive
14 | CN1[C@@H]2CC[C@H]1CC(OC(=O)C(CO)c1ccccc1)C2 (some centres not stated) | inactive
15 | O=C(/C=C/c1ccccc1)NCCO | inactive
16 | [O-][n+]1ccccc1SSc1cccc[n+]1[O-] | 1.12 µM (active)
17 | N=c1ccn2c(n1)O[C@H]1[C@H](O)[C@@H](CO)O[C@H]12 | 14.1 µM (active)
18 | CN1[C@@H]2CC[C@H]1CC(OC(c1ccccc1)c1ccccc1)C2 (some centres not stated) | inactive
19 | CCCCCCCCCCCCCCCCCC(=O)O | inactive
20 | O=C(O)c1cc(O)c(O)c(O)c1 | inactive
21 | CN(C)c1ccc(C(=C2C=CC(=[N+](C)C)C=C2)c2ccccc2)cc1 | 3.98 µM (active)
22 | CC1(C)[C@@H](O)CC[C@]2(C)[C@H]3C(=O)C=C4[C@@H]5C[C@@](C)(C(=O)O)CC[C@]5(C)CC[C@@]4(C)[C@]3(C)CC[C@@H]12 | inactive
23 | C=C(Nc1ccc(OCC)cc1)Nc1ccc(OCC)cc1 | inactive
24 | Nc1cc(-c2ccncc2)c[nH]c1=O | inactive
25 | O=C(O)/C=C/C(O)c1ccc(Cl)cc1 (configuration not stated) | inactive
26 | O=C1CC[C@@H](C(=O)N2CSC[C@H]2C(=O)O)N1 ([pGlu]-[Thz]-OH) | inactive
27 | COc1cc(CNC(=O)CCCC/C=C/C(C)C)ccc1O | inactive
